Test systems include DU-145 prostate; K-562 leukemia; MALME-3M melanoma; MDA-MB-231 breast; RXF 393 renal; SF-268 CNS; SF-295 CNS; SF-539 CNS; UACC-257 melanoma; M14 melanoma; HCT-15 colon; HT29 colon; SNB-75 CNS; SNB-19 CNS; U251 CNS; PC-3 prostate; SK-MEL-5 melanoma; UACC-62 melanoma; SK-MEL-28 melanoma; LOX IMVI melanoma.
What all share (experiment): NCI-60 one-dose screen, 48 h (100 = growth as untreated, 0 = no growth, -100 = all killed)
Holding throughout (settings): 10 µM

This is part of a sample that, as a whole, favours compounds with a hit. Of some 83,000 tested, about 20% had one in any assay.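 A percent growth of 40 corresponds to 60% growth inhibition; 0 means no net growth; -100 means all cells died. Active threshold: below 10.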 Values without a mark were called inactive. Calls of active or inactive are those of the source.

On to `CS(=O)(=O)c1nccc(-c2c(-c3cccc(O)c3)nc3sccn23)n1`, for which the growth in the assay on DU-145 prostate was 90.9%; with K-562 leukemia, 101%; in the assay on MALME-3M melanoma, 94.7%; in the assay with MDA-MB-231 breast, 74.4%; in the assay on RXF 393 renal it was 85%; in the assay on SF-268 CNS it was 98.5%. Besides, the growth with SF-295 CNS was 103%; in the assay with SF-539 CNS, 92.4%; in the assay on UACC-257 melanoma it was 92.9%; with M14 melanoma it was 94%; in the assay with HCT-15 colon, 101%; in the assay on HT29 colon, 91.7%. In addition, the growth in the assay on SNB-75 CNS is 70.4%; in the assay on SNB-19 CNS it was 103%; with U251 CNS it was 91.9%; in the assay with PC-3 prostate it was 96.8%; with SK-MEL-5 melanoma, 86%; with UACC-62 melanoma it was 85.9%. In addition, in the assay with SK-MEL-28 melanoma, the growth was 94%.

For `CN(C)c1ccc(/C=N/NC(=O)c2cccc3ccccc23)c(Cl)c1`, the growth with DU-145 prostate is 17.1%; in the assay on K-562 leukemia, 11.6%; in the assay on MALME-3M melanoma it was 53.4%; in the assay on MDA-MB-231 breast, 67.7%; with RXF 393 renal, 7.47% (active); with SF-268 CNS it was 59%. In addition, the growth is 19.1% with SF-295 CNS; 19.9% in the assay with SF-539 CNS; 35.8% in the assay on UACC-257 melanoma; 27.6% in the assay with M14 melanoma; 27.9% in the assay with HCT-15 colon; 12.9% in the assay with HT29 colon. The growth was 20.3% in the assay on SNB-75 CNS; 52.6% with SNB-19 CNS; 23.9% with U251 CNS; 20.3% in the assay on PC-3 prostate; 24.3% in the assay with SK-MEL-5 melanoma; 46.4% in the assay on UACC-62 melanoma. The growth is 37.9% in the assay on LOX IMVI melanoma and 42% in the assay on SK-MEL-28 melanoma.

`COc1cc(-c2nn(-c3cccc(NC(=O)CCN4CCN(c5ccccc5)CC4)c3)cc2-c2ccncc2)ccc1Cl`: the growth is 30.8% in the assay with DU-145 prostate; 11.3% in the assay on K-562 leukemia; 38% in the assay on MALME-3M melanoma; 7.1% (active) in the assay with MDA-MB-231 breast; -0.267% (active) in the assay with RXF 393 renal; 30% with SF-268 CNS. The growth is 13.4% in the assay on SF-295 CNS; 30.2% in the assay with SF-539 CNS; 29.1% in the assay with UACC-257 melanoma; 10.8% in the assay with M14 melanoma; 20.8% in the assay on HCT-15 colon; 4.96% (active) in the assay on HT29 colon. Further, the growth with SNB-75 CNS was 36.8%; in the assay on SNB-19 CNS, 35.9%; in the assay with U251 CNS, 17.2%; in the assay with PC-3 prostate it was 22%; with SK-MEL-5 melanoma, 22%; in the assay with LOX IMVI melanoma, 6.98% (active). For the same compound, in the assay on SK-MEL-28 melanoma, the growth is 28.9%.

Take `COc1cccc(N=Nc2cccc(OC)c2)c1`: the growth was 112% with DU-145 prostate; 87.8% with K-562 leukemia; 101% with MALME-3M melanoma; 84% in the assay with MDA-MB-231 breast; 91.2% with RXF 393 renal; 103% in the assay on SF-268 CNS. For the same compound, the growth with SF-295 CNS was 92.8%; in the assay with SF-539 CNS, 95.4%; in the assay with UACC-257 melanoma, 90.9%; in the assay on M14 melanoma it was 90.7%; with HCT-15 colon it was 91.1%; with HT29 colon, 94.9%. For the same compound, the growth with SNB-75 CNS is 102%; in the assay with SNB-19 CNS it was 97%; in the assay on U251 CNS it was 79.4%; in the assay on PC-3 prostate it was 67.7%; in the assay with SK-MEL-5 melanoma, 99.1%; in the assay on LOX IMVI melanoma, 96.7%. Also, in the assay with SK-MEL-28 melanoma, the growth is 99.6%.

Regarding `C1CN(CC2CCC(CN3CCOCC3)O2)CCO1` (stereo not drawn), the growth in the assay on DU-145 prostate is 111%; with K-562 leukemia it was 63.1%; in the assay with MALME-3M melanoma, -4.36% (active); with MDA-MB-231 breast, 118%; in the assay on RXF 393 renal, 112%; in the assay on SF-268 CNS it was 104%. Further, the growth in the assay on SF-295 CNS was 99.7%; in the assay with SF-539 CNS, 98%; in the assay with UACC-257 melanoma it was 103%; with M14 melanoma, 95.9%; with HCT-15 colon, 101%; in the assay on HT29 colon it was 102%. Further, the growth is 96.5% in the assay with SNB-75 CNS; 105% in the assay with SNB-19 CNS; 108% with U251 CNS; 105% with SK-MEL-5 melanoma; 106% with UACC-62 melanoma; 93.2% in the assay on LOX IMVI melanoma. The growth in the assay on SK-MEL-28 melanoma was 105%.

On to `CC(C)CCN(CCC(C)C)CC(=O)Nc1ccc(S(=O)(=O)c2ccc(NC(=O)CN(CCC(C)C)CCC(C)C)cc2)cc1`, for which the growth in the assay on DU-145 prostate is 54%; in the assay with K-562 leukemia, 3.86% (active); with MALME-3M melanoma, 19.4%; in the assay with MDA-MB-231 breast it was 31%; in the assay on RXF 393 renal, 24.9%; in the assay on SF-268 CNS it was 34.5%. For the same compound, the growth in the assay with SF-295 CNS was 90.1%; with SF-539 CNS it was 21.4%; in the assay with UACC-257 melanoma, 56.2%; with M14 melanoma it was 31.6%; in the assay on HCT-15 colon, 10.4%; in the assay with HT29 colon, 10.3%. For the same compound, the growth in the assay with SNB-75 CNS was 79.3%; with SNB-19 CNS it was 52.6%; in the assay on U251 CNS, 10.5%; in the assay with PC-3 prostate, 39.7%; with SK-MEL-5 melanoma it was 47%; in the assay on LOX IMVI melanoma, -78.4% (active). Moreover, the growth in the assay with SK-MEL-28 melanoma is 72.6%.

`COc1ccc(-c2cc(-c3ccc(Cl)cc3)nc(SCCCC(=O)NO)n2)cc1OC`: the growth was 14.2% in the assay with DU-145 prostate; 3.01% (active) with K-562 leukemia; 6.86% (active) with MALME-3M melanoma; 6.55% (active) in the assay on MDA-MB-231 breast; -38.2% (active) in the assay on RXF 393 renal; 8.6% (active) in the assay with SF-268 CNS. Moreover, the growth is -32.6% (active) in the assay with SF-295 CNS; -35.7% (active) in the assay on SF-539 CNS; 16.1% with UACC-257 melanoma; -40.2% (active) in the assay on M14 melanoma; -4% (active) with HCT-15 colon; 6.66% (active) with HT29 colon. Further, the growth in the assay on SNB-75 CNS is 2.56% (active); with SNB-19 CNS, 14.8%; in the assay with U251 CNS, 12.4%; with PC-3 prostate, -5.41% (active); in the assay with SK-MEL-5 melanoma, -55.9% (active); in the assay with LOX IMVI melanoma, -64.8% (active). In addition, in the assay with SK-MEL-28 melanoma, the growth is 20.5%.

As to `COc1cc(/C=C/c2cc(/C=C/c3ccc(O)c(OC)c3)[nH]c(=O)n2)ccc1O`, the growth in the assay on DU-145 prostate is 80.4%; in the assay on K-562 leukemia, 42%; with MALME-3M melanoma it was 53.6%; with MDA-MB-231 breast it was 54.2%; in the assay with RXF 393 renal it was 23.7%; in the assay on SF-268 CNS, 48.2%. For the same compound, the growth with SF-295 CNS was 92.8%; in the assay on SF-539 CNS, 69%; in the assay with UACC-257 melanoma, 62.5%; with M14 melanoma it was 75.5%; in the assay on HCT-15 colon, 81.8%; in the assay on HT29 colon, -6.41% (active). The growth is 44.3% in the assay with SNB-75 CNS; 82.6% with SNB-19 CNS; 55.6% in the assay with U251 CNS; 61% with PC-3 prostate; 70.7% in the assay with SK-MEL-5 melanoma; 49% in the assay with LOX IMVI melanoma. Besides, in the assay on SK-MEL-28 melanoma, the growth is 50.9%.

(Values after PubChem BioAssay (NCI).)
